# Shown are actives, neighbours in structure and some others; about 6.3% of the full set was active somewhere.
# Mdm2-MdmX inh: inhibitors of human Mdm2-MdmX association, primary screen, cell-based, luminescence, split luciferase, SaOS-2, uHTS | Protein Mdm4 (Homo sapiens) + E3 ubiquitin-protein ligase Mdm2 (Homo sapiens), … | SaOS-2 split-luciferase Mdm2/MdmX complementation | inhibition, % at 8 µM | hit rate 3% among 330,000;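 active means inhibition of at least 50% at 8 µM in the primary screen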
# Target sequence (O15151 whole entry, looked up): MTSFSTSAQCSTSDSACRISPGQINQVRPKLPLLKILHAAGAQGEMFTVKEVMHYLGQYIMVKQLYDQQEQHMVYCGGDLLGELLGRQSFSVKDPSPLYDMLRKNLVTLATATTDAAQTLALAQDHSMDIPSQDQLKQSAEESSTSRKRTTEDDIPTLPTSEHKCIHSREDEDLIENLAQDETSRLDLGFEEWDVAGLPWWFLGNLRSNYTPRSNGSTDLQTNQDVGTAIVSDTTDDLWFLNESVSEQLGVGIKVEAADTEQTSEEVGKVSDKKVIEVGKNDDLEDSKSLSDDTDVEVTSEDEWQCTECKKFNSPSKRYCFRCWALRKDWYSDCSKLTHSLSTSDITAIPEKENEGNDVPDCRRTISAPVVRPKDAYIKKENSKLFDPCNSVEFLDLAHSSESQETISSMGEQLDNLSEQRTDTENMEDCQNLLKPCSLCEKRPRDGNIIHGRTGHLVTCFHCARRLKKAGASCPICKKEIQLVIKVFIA
# Target sequence (Q00987 whole entry, looked up): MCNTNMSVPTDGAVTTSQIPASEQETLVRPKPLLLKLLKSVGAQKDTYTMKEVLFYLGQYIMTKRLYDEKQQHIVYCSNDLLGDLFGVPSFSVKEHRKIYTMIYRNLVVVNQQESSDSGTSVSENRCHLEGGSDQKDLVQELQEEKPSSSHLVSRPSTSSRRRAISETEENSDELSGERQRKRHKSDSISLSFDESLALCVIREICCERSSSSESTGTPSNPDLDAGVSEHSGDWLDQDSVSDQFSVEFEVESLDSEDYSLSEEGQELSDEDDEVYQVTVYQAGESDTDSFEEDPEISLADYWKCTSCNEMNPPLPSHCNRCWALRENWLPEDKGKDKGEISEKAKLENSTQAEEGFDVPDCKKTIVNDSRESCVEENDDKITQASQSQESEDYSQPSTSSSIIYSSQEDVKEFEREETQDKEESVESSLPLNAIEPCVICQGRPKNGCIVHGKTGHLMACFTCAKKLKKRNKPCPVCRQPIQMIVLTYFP
# MPTP inh: mitochondrial permeability transition pore inhibitors, primary screen, biochemical, isolated mouse mitochondria, absorbance. Ca2+ swelling absorbance, 30 min. inhibition, % at 10 µM. hit rate 1.4% among 360,000. AID 602449, 2012;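 active means inhibition of 50% or more, scaled per plate between neutral and stimulator controls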
# tim10-1 inh: growth inhibitors of tim10-1 mutant yeast, primary screen, luminescence, uHTS; S. cerevisiae tim10-1 ts strain growth, BacTiter-Glo, 24 h; inhibition, % at 20 µM; hit rate 2.2% among 330,000; AID 463190, 2010;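 active means inhibition of at least 40%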;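 further: mutant grown at 25 °C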
# tim23-1 inh: growth inhibitors of tim23-1 mutant yeast, primary screen, luminescence, uHTS | AID 463212, 2010 | hit rate 1.3% among 330,000 | inhibition, % at 20 µM | S. cerevisiae tim23-1 growth, BacTiter-Glo luminescence, 24 h;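 active means growth inhibition of the mutant yeast at or above 50%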;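 further: temperature-sensitive mutant grown at 25 °C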
# TIM10 inh: growth inhibitors of isogenic TIM10 control yeast, primary screen, counter-screen for tim10-1 yeast inhibitor project, luminescence, uHTS | S. cerevisiae TIM10 strain growth, BacTiter-Glo luminescence, 24 h | inhibition, % at 10 µM | hit rate 1.4% among 330,000 | AID 463195, 2010;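 active means inhibition of 40% or more at the single tested concentration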;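 further: wild-type TIM10 isogenic control strain grown at permissive 25 °C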
# Mdm2 MdmX conf: Mdm2-MdmX complex disruptors, retested hits, confirmation, luminescence, single concentration | hit rate 55% among 10,000 | Mdm2-MdmX binding, luminescent assay | shares compounds with Mdm2-MdmX inh | inhibition, % at 8 µM; in the data active means inhibition above about 40%
# FLuc counter: full-length luciferase signal inhibition, confirmation, counter-screen for Mdm2/MdmX interaction inhibitor project, cell-based, single concentration, SaOS-2. SaOS-2 full-length luciferase counterscreen, luminescence. AID 504607, 2011. shares compounds with Mdm2-MdmX inh. inhibition, % at 8 µM. hit rate 77% among 6,200;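 active means mean inhibition at 8 µM reaching about 37%, which flags the compound as non-specific, limit read from the data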;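 further: p53-null SaOS-2 cells with luciferase driven by a doxycycline-inducible promoter; compound on cells about two nights before reading with doxycycline added after day one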
# Numbers stand for hits; . = inactive; / = no result shown.
SMILES,Mdm2-MdmX inh,MPTP inh,tim10-1 inh,tim23-1 inh,TIM10 inh,Mdm2 MdmX conf,FLuc counter
CCCCN(Cc1ccco1)C(=O)c1cc2c(=O)[nH]c3ccc(C)cc3c2s1,84.0,.,.,.,.,.,.
O=C(CCCCCn1c(=S)[nH]c2ccc(N3CCOCC3)cc2c1=O)NCCc1ccccc1,51,.,.,.,.,.,/
CCN1C(=O)N[C@@H](c2cccc(C(F)(F)F)c2)C(C(=O)OC)=C1C,.,.,.,.,.,/,/
CC(=O)NC(c1ccc(Cl)cc1)c1ccc2cccnc2c1O (centres undefined),/,.,/,/,/,/,/
CC(=O)c1ccc(NC(=O)c2ccc(NC(=O)c3ccco3)cc2)cc1,71,.,.,.,.,.,/
COc1cccc(/C(C)=N/N=C(\C)c2cccc(OC)c2)c1,.,.,.,.,.,/,/
Cc1cc(-c2ccccc2)nc(N(C)NC(=O)c2ccc(Cl)cc2)c1S(C)(=O)=O,.,.,.,.,.,/,/
CC(C)CNC(=O)C1(C)CCCN1C(=O)c1cccnc1 (centres undefined),/,.,/,/,/,/,/
CCOc1ccc(C(=O)Nc2cccc(-c3nc4cccnc4o3)c2)cc1Cl,56,.,.,.,.,54,42
CCCCCCN1C[C@@H](n2cc(COC(=O)c3ccccc3)nn2)[C@H](O)C[C@@H]1c1ccc(Cl)cc1,/,.,/,/,/,/,/
O=C(c1ccc(S(=O)(=O)c2cccc(Cl)c2)c([N+](=O)[O-])c1)N1CCN(c2ccccn2)CC1,73,.,.,.,.,68,58
Cc1cc(C)cc(NC2=NC3(CCCCC3)N=C(N)N2)c1,59,.,.,.,.,53,73
COC(=O)c1cc(NC(=O)c2c(Cl)nc3sccn23)cc(C(=O)OC)c1,68,.,.,.,.,.,/
Cc1c(C(=O)NCc2ccc3c(c2)OCO3)oc2ccc(Br)cc12,73,.,.,.,.,.,/
COCCc1ccc(OC2(C)CCN(Cc3ccc(OC)c4ccccc34)C2)cc1 (centres undefined),/,.,/,/,/,/,/
CCCCCCSc1cc(-c2nc3cnccn3c2NCCCC)ccc1OC,.,.,.,.,.,/,/
Cc1ccc(C(=O)c2cc([N+](=O)[O-])ccc2N2CCCCC2)cc1C,64,.,.,.,.,58,60
CCC1(c2ccccc2)NC(=O)N(CC(=O)Nc2cc(S(=O)(=O)N3CCCCCC3)ccc2OC)C1=O (centres undefined),51,.,.,.,.,43,78
Cc1ccc(S(=O)(=O)Nc2cccc(C(=O)NCc3cccnc3)c2)cc1F,51,.,.,.,.,76,62
COc1cc(/C=N/Nc2nc(Nc3ccc(C)cc3)nc(-n3nc(C)cc3C)n2)cc(OC)c1OC,59,.,.,.,.,73,62
N#Cc1c(N2CCN(c3ccc([N+](=O)[O-])cc3)CC2)[n+](=O)c2ccc(Cl)cc2n1[O-],/,.,/,/,/,/,/
COc1cccc(Nc2nc(C(N)Cc3ccc(C(F)(F)F)cc3)cs2)n1 (centres undefined),/,.,/,/,/,/,/
CC1(C(=O)NCc2cccc3ccccc23)CCN1C(=O)Cc1ccc(-c2ccccc2)cc1 (centres undefined),/,.,/,/,/,/,/
Cc1[nH]n(-c2nc(-c3ccc(Cl)cc3)cs2)c(=O)c1N=Nc1ccc(O)cc1,63.4,.,.,.,.,.,83.2
Cc1cc(NC(=O)c2ccc(Cl)cc2)c(C)cc1O,.,.,.,.,.,/,/
SMILES,Mdm2-MdmX inh,MPTP inh,tim10-1 inh,tim23-1 inh,TIM10 inh,Mdm2 MdmX conf,FLuc counter
N/C(=N\OC(=O)Cc1ccccc1)c1ccc(Br)cc1,.,.,.,.,.,/,/
CCCCn1c2c(c(=N)c3ccccc31)CCC2,.,.,.,.,.,/,/
COc1ccc(Nc2nc(-c3ccccc3)nc3ccccc23)cc1S(=O)(=O)N1CCOCC1,79,.,.,.,.,77,63
CC(C)(C)NC(=O)C(c1ccncc1)N(Cc1cccs1)C(=O)Cn1nnc(-c2ccc(F)cc2)n1 (centres undefined),53,.,.,.,.,43,55
CCOc1ccccc1OCCN1CCC(Cc2ccccc2)CC1,.,.,.,.,.,/,/
COc1ccc([N+](=O)[O-])cc1NC(=O)CSCc1ccc(Br)cc1,51,.,.,.,.,.,/
O=C(COc1ccc(C(=O)c2ccccc2)cc1)NCc1ccc(F)cc1,63,.,.,.,.,67,76
O=C(CSCc1ccccc1Cl)Nc1ccc(C(=O)O)cc1,.,.,.,.,.,/,/
CCOC(=O)/C(=C\c1ccccc1)C(=O)c1cc(C(C)=O)c(Nc2ccccc2)s1,97,.,.,.,.,93,45
O=C(CSc1nc(O)cc(=O)n1C1CCCC1)Nc1cccc(Cl)c1Cl,.,.,.,.,.,/,/
COC(=O)c1cc(=O)n(Cc2ccco2)c(=Nc2ccc(F)c(Cl)c2)s1,100,.,.,.,.,.,65
COc1ccccc1NS(=O)(=O)c1cccc(N=C2N=C(N)c3ccccc32)c1,51,.,.,.,.,.,/
COc1ccc(CN(CCN(C)C)c2ccccn2)cc1,.,/,.,.,.,/,/
CCCn1c(=O)[nH]c(=O)c2c1nc(-c1ccccc1OC(F)F)n2CCOC,.,.,.,.,.,/,/
COc1cc(C(=O)OCC(=O)c2cc(C)n(C)c2C)cc(NC(=O)c2ccco2)c1OC,74,.,.,.,.,.,/
CC(C)(C)Nc1nc(N2CCCC2)nc(N2CCCC2)n1,54.8,.,.,.,.,.,/
CSc1nnc(-c2sc3cc(C(F)(F)F)cnc3c2-c2ccccc2)n1C,67,.,.,.,.,48,50
COc1nc(-c2ccccc2)cc(-c2ccc3c(c2)OCO3)c1C#N,57,.,.,.,.,58,58
CCCC#Cc1ccc2c(c1)O[C@H](CN(C)S(=O)(=O)c1cccc(OC)c1)[C@H](C)CN([C@H](C)CO)S2(=O)=O,/,.,/,/,/,/,/
CCOc1ccc(NC(=S)N(CCCN2CCCC2)Cc2cccn2Cc2ccc(Cl)cc2)cc1,65,.,.,.,.,.,/
CCOc1ccc(S(=O)(=O)NCc2cccnc2)cc1NC(=O)c1ccccc1F,59,.,.,.,.,57,53
CCCCN(C=O)c1c(CC)nc2ccc(C(=O)N3CCN(S(=O)(=O)CC)CC3)cn12,/,.,/,/,/,/,/
Cc1nnc(SC(=O)N2c3ccccc3Sc3ccccc32)s1,97,.,.,.,.,98,52
O=C1C=CC(=NN=C(c2ccccc2)c2ccccc2)C=C1,/,.,/,/,/,/,/
O=C(c1noc2c1CCc1ccccc1-2)N1CCOCC1,.,.,.,.,.,/,/
CC(C)CN(C(=O)COC(=O)C12CC3CC(CC(C3)C1)C2)c1c(N)n(Cc2ccccc2)c(=O)[nH]c1=O,61,.,.,.,.,72,47
